Pf growth 96h: Primary qHTS for delayed death inhibitors of the malarial parasite plastid, 96 hour incubation; P. falciparum luciferase reporter growth, 96 h; Potency, µM (highest dose often 28.7 µM), for the others: top-dose activity change, negative = inhibition, actives largely listed as inhibitors; 320,000 compounds, 6.9% hits; note: potency is the fitted concentration of half-maximal effect; % is set by controls: 0 for no effect and ±100 for the full control effect
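96 h incubation, 37 C, 5% CO2, of luciferase-reporter P. falciparum-infected RBCs (2% hematocrit, 0.05% parasitemia final) with test compounds; endpoint luminescence.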
NS1 function inh: qHTS Assay for Inhibitors of Influenza NS1 Protein Function | Potency, µM (highest dose often 46.1 µM), without a hit: top-dose activity, positive = more growth | 270,000 compounds, 0.4% hits | AID 2326, 2010; calls by dose curve; note: potency is the fitted concentration of half-maximal effect; actives are rising curves; nearly all actives have a fitted effect of over 50% in size
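OD600 was taken as the measure of yeast growth restored by compound in an NS1-expressing S. cerevisiae strain. Cells had been washed out of glucose medium and diluted 1:100 into galactose -URA medium, pH 6.0.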
Sm TGR block: qHTS Assay for the Inhibitors of Schistosoma Mansoni Peroxiredoxins; Schistosoma mansoni thioredoxin glutathione reductase (TGR), Q962Y6; 360,000 compounds, 3% hits; purified TGR, DTNB reduction, TNB absorbance 405 nm; AID 485364, 2010; Potency, µM (titrated, usually from 114 µM), for inactives: top-dose activity change, negative = inhibition, hits mostly inhibitors; note: potency is the fitted concentration of half-maximal effect; % is set by controls: 0 for no effect and ±100 for the full control effect; nearly all actives have a fitted effect of over 60% in size
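First, TGR (20 nM dispensed) and NADPH were mixed with compound. Second, a 15 min room-temperature incubation followed. Third, further NADPH and then DTNB were added to start the reaction. Finally, TNB absorbance was monitored kinetically.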
Pf growth 48h: Primary qHTS for delayed death inhibitors of the malarial parasite plastid, 48 hour incubation; P. falciparum luciferase growth in erythrocytes, 48 h; Potency, µM (doses to about 28.7 µM), inactives show at the highest dose activity change, negative = inhibition, actives largely listed as inhibitors; 310,000 compounds, 5.9% hits; AID 504832, 2011; note: potency is the fitted concentration of half-maximal effect; % is set by controls: 0 for no effect and ±100 for the full control effect
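Luminescence readout; reporter = integrated firefly luciferase in P. falciparum. RBC culture at 2% hematocrit, 0.1% parasitemia final, 37 C/5% CO2; decreased signal taken as growth inhibition.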
CHX counter: Cycloheximide Counterscreen for Small Molecule Inhibitors of Shiga Toxin | cell reporter, cycloheximide protein synthesis inhibition counterscreen | max response, % | 300,000 compounds, 12% hits | AID 2314, 2010; in the data active = max response mostly above about 13%, no sharp cut-off; inactive = mostly below about 14%; note: read at 38.3 µM for the half of the compounds with a filed dose; 0% is about no effect
Shiga inhibitor: A qHTS for Small Molecule Inhibitors of Shiga Toxin; inhibition, % at 38.7 µM; AID 2315, 2010; 290,000 compounds, 9.2% hits; Vero cells, Shiga toxin protein synthesis inhibition reporter; in the data active = inhibition mostly above about 28%, no sharp cut-off; inactive = mostly below about 43%; note: 0% is about no effect
Active calls of the source: *; i = inactive; ? = inconclusive; · = no result shown; [ ] = remark or other dose. The list is not random: actives were taken first. Their share in the collection is about 21%. Unless noted, calls come from the whole dose curve; as a rule, active = well fitted curve in the direction sought with a large enough effect; inconclusive = small, poorly fitted or top-dose-only effect, or another doubt; inactive = no such curve, though single readings can be large; an effect the other way counts as inactive or inconclusive.

SMILES	Pf growth 96h	NS1 function inh	Sm TGR block	Pf growth 48h	CHX counter	Shiga inhibitor
CC(=O)C1=C(c2ccccc2)NC(=S)NC1c1ccc(O)c(O)c1 (stereo unspecified)	13µM*	·	-20%	-4%[5.75 µM]	-2	-1
COc1cc(-c2nnc(SCC(=O)NCc3ccccc3Cl)o2)cc(OC)c1OC	·	·	0%	·	·	·
COc1ccc(NC(=S)N2CCc3ccccc3C2)cc1OC	0%	·	-11%	18%	10	49*
COC(=O)Cc1cc(=O)[nH]c(/N=C(\N)Nc2ccc(C(C)C)cc2)n1	0.83µM*	2%	9%	24%	-2	11
O=C(COc1ccccc1)Nc1ccc(Cl)cc1C(=O)c1ccccc1	-4%	-1%	6%	-16%	5	-3
COc1cc2c(cc1OC)CN(C1CCCN(Cc3cc(Cl)ccc3O)C1)CC2 (stereo unspecified)	9.3µM*	-9%	?	?	-2	-13
O=C(O)CSCCn1cccn1	13µM*	-3%	-4%	23%	-7	-11
Cc1ccc(OCC(=O)Nc2cccc(OCc3cc(=O)n4ccccc4n3)c2)cc1C	·	·	-5%	·	·	·
COc1ccc(N2C(=O)CCC(C(=O)N3CCCCCC3)C2c2ccc(OC)c(OC)c2)cc1 (stereo unspecified)	-7%	2%	0%	21%	-4	-21
CC(=O)Nc1ccc(NC2=CC(=O)c3ccccc3C2=O)cc1	0.59µM*	1%	-9%	?	55*	111*
CN1C2CCC1CC(NC(=O)c1cc(S(=O)(=O)N(C)C)c(Cl)cc1Cl)C2 (stereo unspecified)	-19%	·	0%	11%	·	·
COc1cc2c(C#CCCCO)c(-c3ccc(C#N)cc3)oc(=O)c2cc1OC	19%	·	32µM*	7%	·	·
CCN(CC)S(=O)(=O)c1cccc(NC(=O)Nc2cccc(C(F)(F)F)c2)c1	4.1µM*	19%	-2%	·	5	-7
CCC(C)Cn1c(/C=C/c2ccccc2)nc2ccccc21 (stereo unspecified)	·	·	2%	·	·	·
Cc1cccc(N(C(=O)c2snc(C(N)=O)c2N)C(C(=O)NCC2CCCO2)c2c[nH]c3ccccc23)c1 (stereo unspecified)	44%	5%	0%	?	-3	-7
O=C(CCl)N1CCN(S(=O)(=O)c2ccc3c(c2)OCCCO3)CC1	?	·	16µM*	?	·	·
COc1cc(C2C(C(=O)Nc3ccccc3C)=C(C)Nc3ncnn32)ccc1OCC(N)=O (stereo unspecified)	·	·	-1%	·	·	·
COc1ccc(CCN2CCCC(CN(C)C(=O)c3ccoc3C)C2)cc1 (stereo unspecified)	?	-7%	0%	-7%	32*	40*
N#C/C(=C/c1ccc(OCc2ccc(C(=O)O)cc2)cc1)C(=O)Nc1ccccc1	28%	-1%	-1%	-5%	-4	-23
C/C(=N/NC(=O)c1cccs1)c1cccc(N)c1	?	1%	0%	45%	43*	88*
COc1ccc(Nc2c(-c3ccsc3)nc3nc(C)cc(C)n23)cc1	·	·	5%	·	·	·
COc1ccc(NC(=O)OC(C)C)cc1	i	-6%	3%	92%	29*	68*
COc1ccc(-c2nc(Cn3c(SCc4ccc(C)cc4)nc4ccncc43)c(C)o2)cc1OC	?	10%	?	·	48*	101*
CC(C)[C@H](NC(=O)[C@H](CC(=O)O)NC(=O)[C@H](CCCCN)NC(=O)[C@@H](N)CCCN=C(N)N)C(=O)N[C@@H](Cc1ccc(O)cc1)C(=O)O	-11%	0%	-10%	5%	-4	-10
CC(C)(C)c1ccc(OCC(=O)Nc2ccc(-c3nc4cccnc4o3)cc2)cc1	?	15%	-2%	39%	9	12
SMILES	Pf growth 96h	NS1 function inh	Sm TGR block	Pf growth 48h	CHX counter	Shiga inhibitor
Cc1c(C(=O)N2CCCC2)oc2c1-c1nn(CC(=O)NCc3cccc(Br)c3)cc1CC2	·	·	-12%	·	·	·
O=C(Nc1ccccc1N1CCCCC1)c1ccc([N+](=O)[O-])o1	8.3µM*	·	-23%	10µM*	·	·
CCCCc1ccc(N=N/C(C(=O)Nc2cc(OC)c(NC(C)=O)cc2OC)=C(/C)O)cc1	4.7µM*	6%	-9%	?	-2	-9
Cc1cccc(-n2c(-c3cccc([N+](=O)[O-])c3)nc3nc4ccccc4nc32)c1	?	6%	1%	-3%	-2	-3
COc1c(S(=O)(=O)N2CCN(C(=O)c3ccco3)CC2)ccc(Cl)c1Cl	27%	-26%	-14%	9%	-2	-7
O=C(c1ccc([N+](=O)[O-])o1)N1CCN(c2nc3c(Cl)cccc3s2)CC1	1µM*	·	-20%	1.3µM*	·	·
O=C(c1coc(=O)c(Br)c1)N1CCCc2ccccc21	?	9%	22µM*	14%	40*	74*
O=C(O)c1cccc(NS(=O)(=O)c2ccc(-c3ccc(S(=O)(=O)Nc4cccc(C(=O)O)c4)cc3)cc2)c1	5%	·	-6%	26%	-1	-1
Cc1c(C)c2c(OCC(=O)N[C@@H](CC(C)C)C(=O)O)cc3c(c2oc1=O)CCC(C)(C)O3	?	4%	-11%	?	-3	-5
Cc1cc(C(=O)Nc2ccc(S(=O)(=O)N3CCCC3)cc2)no1	?	·	-1%	?	-2	31
CC(C)c1nc2cc(C(=O)N3CCNC(=O)C3c3ccc(F)cc3)ccc2o1 (stereo unspecified)	?	-5%	-9%	?	11	7
CCOC(=O)c1ccc(NC(=O)CC2Sc3ccc(C(F)(F)F)cc3NC2=O)cc1 (stereo unspecified)	·	·	10%	·	·	·
CCN(CC)c1ccc(/C=N/N2CCN(c3ccccn3)CC2)cc1	22%	1%	6%	?	2	-8
C=CCCC(=O)Nc1nc(C)c(-c2csc(Nc3cc(Cl)ccc3OC)n2)s1	?	28%	12%	?	-2	-18
Cc1ccc(-n2ncc3c(N4CCN(c5ccccc5)CC4)ncnc32)c(C)c1	?	10%	16%	12µM*	24*	44
O=C(c1cc2cc(Cl)cc(Cl)c2oc1=O)N1CCOCC1	8.3µM*	3%	0%	15%	-10	-21
COCCCN(C(=O)c1cc2c(s1)CCCCC2)c1c(N)n(Cc2ccccc2)c(=O)[nH]c1=O	1%	·	-4%	?	·	·
CC(C)(C)c1ccc(-c2nc(C#N)c(NCc3cccnc3)o2)cc1	?	-58%	0%	·	32*	23
COc1ccc(NS(=O)(=O)c2cccc(C(=O)NNC(=O)c3ccccc3OC)c2)cc1	11%	·	1%	-4%	·	·
Cc1cc(C)cc(NC(=O)Cc2c(C(=O)O)c(C)cn2C)c1	·	·	-2%	·	·	·
CCC(C)C(=O)Nc1nc2ccc(OC)cc2s1 (stereo unspecified)	72%	6%	1%	64%	42*	71*
CCOC(=O)c1sc(NC(=O)Nc2ccc(F)cc2)nc1C	-22%	-1%	9%	81%	93*	121*
COc1cccc(NC(=O)Cn2c(=O)n(-c3ccccc3)c(=O)c3sccc32)c1	17%	·	0%	-28%	-3	21
CCOC(=O)c1c(CN2CCN(CCO)CC2)n(C)c2cc(Br)c(OC)cc12	36%	-3%	-20%	10µM*	-5	-13

Screens from PubChem.
